# Compounds with a hit are over-represented: about 3.4% of the library has one in this group of screens.
# ADAM17 inh: ADAM17 inhibitors, primary screen, biochemical, QFRET. actives 0.83% (n = 370,000). AID 720648, 2013. inhibition, % at 6.95 µM. recombinant ADAM17, EDANS/DABCYL FRET peptide cleavage. Disintegrin and metalloproteinase domain-containing protein 17 (Homo sapiens), P78536;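 active means inhibition above the mean of compounds lying between control limits plus 3 SD, set per campaign, cut at about 8.5% in these data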;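 further: 0% = DMSO-only wells as the low control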
# Target sequence (P78536 215-824 limits assumed): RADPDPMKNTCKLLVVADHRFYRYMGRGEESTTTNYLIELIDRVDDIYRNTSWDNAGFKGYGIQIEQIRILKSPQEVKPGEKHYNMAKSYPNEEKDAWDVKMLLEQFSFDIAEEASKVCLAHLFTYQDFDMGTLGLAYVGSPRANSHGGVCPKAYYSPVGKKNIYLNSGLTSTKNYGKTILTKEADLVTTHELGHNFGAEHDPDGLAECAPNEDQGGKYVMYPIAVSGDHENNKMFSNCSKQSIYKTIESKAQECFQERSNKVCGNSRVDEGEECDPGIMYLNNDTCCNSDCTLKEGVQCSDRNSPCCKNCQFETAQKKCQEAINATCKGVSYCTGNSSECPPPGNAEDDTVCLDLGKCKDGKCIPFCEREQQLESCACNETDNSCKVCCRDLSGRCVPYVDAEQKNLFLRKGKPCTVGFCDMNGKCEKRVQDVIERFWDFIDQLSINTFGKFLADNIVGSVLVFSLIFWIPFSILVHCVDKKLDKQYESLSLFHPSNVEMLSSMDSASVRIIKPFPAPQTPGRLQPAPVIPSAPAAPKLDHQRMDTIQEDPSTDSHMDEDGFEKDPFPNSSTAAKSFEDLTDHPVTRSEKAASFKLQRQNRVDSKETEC
# PLC-gamma1 inh: PLC-gamma1 enzyme inhibitors, primary screen, biochemical, fluorescence, purified enzyme; 1-phosphatidylinositol 4,5-bisphosphate phosphodiesterase gamma-1 (Homo sapiens), P19174; fluorogenic substrate; inhibition, % at 12.2 µM; actives 0.84% (n = 370,000); in the data active means inhibition above about 9.5%
# KLK7 zymogen act: proKLK7 zymogen activators, primary screen, biochemical, fluorescence intensity. purified proKLK7, EDANS-DABCYL substrate fluorescence; 100% is mature enzyme control, 0% vehicle. activation, % at 7 µM. Kallikrein-7 (Homo sapiens), P49862. actives 0.9% (n = 370,000);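 active means activation above the mean of all tested compounds plus 3 SD, computed per campaign excluding outliers beyond control limits, cut at about 13% in these data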
# HGIII-sPLA2 inh: human group III sPLA2 inhibitors, primary screen, biochemical, QFRET, BODIPY PC-A2 liposome substrate | actives 0.56% (n = 370,000) | inhibition, % at 12.2 µM | Group 3 secretory phospholipase A2 (Homo sapiens), Q9NZ20 | QFRET BODIPY PC-A2 liposome hydrolysis, fluorescence | AID 743126, 2013;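 active means inhibition above mean plus 3 SD of compounds lying within the high and low control bounds, cut at about 19% in these data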;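 further: 0% = median of test compound wells and 100% = no enzyme DMSO wells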
# ADAM10 inh: human ADAM10 inhibitors, primary screen, biochemical, QFRET, HTS | Disintegrin and metalloproteinase domain-containing protein 10 (Homo sapiens), O14672 | recombinant ADAM10, EDANS/DABCYL FRET peptide cleavage, 3 h | inhibition, % at 7 µM | actives 0.62% (n = 370,000) | AID 720582, 2013;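 active means inhibition above a per-campaign cutoff equal to the mean of compounds falling between control-based bounds plus 3 SD, cut at about 20% in these data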;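 further: 0% = DMSO wells while the 100% control is not disclosed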
# PLC-beta3 inh: human PLC-beta3 inhibitors, primary screen, biochemical, fluorescence; actives 0.18% (n = 370,000); 1-phosphatidylinositol 4,5-bisphosphate phosphodiesterase beta-3 (Homo sapiens), Q01970; inhibition, % at 12.2 µM; Purified PLC-beta3, fluorogenic substrate;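 further: 0% = median of compound wells on plate and 100% = full blocker control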
# PLCgamma1 ctr: PLC-gamma1 enzyme inhibitors, counter-screen for PLC-beta3 inhibitor project, biochemical, fluorescence. inhibition, % at 12.3 µM. actives 3.1% (n = 3,300). purified PLC-gamma1, fluorogenic substrate. shares compounds with PLC-gamma1 inh; in the data active means inhibition above about 9.5%
# PLCb3 confirm: PLC-beta3 inhibitor confirmation, biochemical, fluorescence, purified enzyme; inhibition, % at 12.3 µM; fluorogenic substrate fluorescence; shares compounds with PLC-gamma1 inh; actives 1% (n = 3,300)
# Numbers without * were called inactive; . = no result shown. Unless noted, no stated cut-off is given here; in the data, active means inhibition above about 11%; inactive means the rest.
SMILES,ADAM17 inh,PLC-gamma1 inh,KLK7 zymogen act,HGIII-sPLA2 inh,ADAM10 inh,PLC-beta3 inh,PLCgamma1 ctr,PLCb3 confirm
CCC(C)[C@H](NC(=O)Nc1cccc(Br)c1)C(=O)OC (some centres undefined),3.6,12.6*,0.2,-3.5,0.0,9.4,-5.9,-1.1
Cn1c(=O)oc2cc(S(=O)(=O)N3CCN(c4ccccc4)CC3)ccc21,2.8,10.6*,-0.4,1.1,5.6,3.9,6.8,2.5
Cc1ccc(Nc2nnc(SCc3nc4ccccc4c(=O)[nH]3)s2)cc1,-1.3,-0.9,-0.3,-9.2,3.1,-10.0,.,.
Cc1ccccc1N(CC(=O)N1CCOCC1)S(C)(=O)=O,2.2,2.9,0.9,-1.9,4.7,0.5,.,.
Cc1cc(NC(=O)c2cc(-c3ccccc3)on2)n(-c2ccccc2)n1,0.4,8.8,0.9,-1.4,-1.4,11.5*,-8.6,-7.8
C[C@H]1CN([C@@H](C)CO)C(=O)c2c(c3ccccc3n2C)-c2ccccc2CO[C@H]1CN(C)C(=O)Nc1cccc(F)c1,-0.1,1.8,0.5,-17.2,3.8,-0.6,.,.
Cc1ccc(S(=O)(=O)Cc2nc3ccccc3c(=O)[nH]2)cc1,3.1,-1.7,-0.6,-2.8,-6.5,19.0*,-16.1,9.4
CC1CCCCN1C(=O)CSc1nc2ccccc2n1CC(=O)N1CCc2ccccc21 (centres undefined),7.7,9.6*,-0.5,-1.8,15.4,7.4,1.4,1.1
C[C@@H]1CN([C@@H](C)CO)C(=O)CCCn2cc(nn2)CO[C@H]1CN(C)C(=O)Nc1ccc(C(C)(C)C)cc1,-3.2,0.4,-0.2,5.5,-10.5,4.6,.,.
O=C(COC(=O)c1ccc(Br)cc1)NCC1CCCO1 (centres undefined),3.1,4.6,0.6,-2.3,9.9,11.6*,6.3,0.0
CC(C)(C)c1ccc(S(=O)(=O)N2CCCC2C(=O)N2CCc3ccccc3C2)cc1 (centres undefined),4.7,-0.2,0.2,-1.8,4.1,-0.7,.,.
CCN(c1ccccc1)S(=O)(=O)c1ccc(OC)c(NC(=O)c2ccco2)c1,0.2,-0.7,0.1,-2.1,4.1,3.7,.,.
O=C(O)C1Nc2c(O)cccc2C2C=CCC12 (centres undefined),5.5,18.5*,0.5,1.5,14.8,6.8,-3.1,-6.7
O=C(c1ccc(N2CCCC2=O)cc1)N1CCN(c2cccc(C(F)(F)F)c2)CC1,-0.1,2.0,0.1,-1.2,1.1,-1.6,.,.
COc1ccc(CN2C[C@H](COCc3ccccc3)Oc3cccc(N4CCCC4)c3S2(=O)=O)cc1,0.2,0.1,0.6,6.3,-6.3,-1.5,.,.
CCCC(=O)NNC(=O)CCC(=O)Nc1ccccc1Cl,3.5,10.1*,-0.3,-3.3,5.1,-0.5,-4.2,-1.6
CC(C)(C)c1cc(CN2CCC(O)CC2)cc(C(C)(C)C)c1O,-1.9,10.7*,-0.7,10.9,-7.8,1.7,-3.7,-22.2
COc1ccc(CC2CCOC2=O)cc1 (centres undefined),2.2,10.1*,0.1,9.9,5.8,3.5,-7.3,-0.9
Cc1cnn(Cc2ccccc2)c1N,4.6,10.5*,-0.3,8.3,-0.3,7.5,-8.7,-4.3
O=C(/C=C/[C@H]1O[C@@H](n2ccc(=O)[nH]c2=O)[C@H](O)[C@@H]1O)NCCN1CCCCC1,-3.2,2.2,-0.4,13.7,-17.8,-1.5,.,.
Cc1c(C(=O)Nc2cc(F)cc(F)c2)cnn1-c1ccccc1,-1.5,1.5,0.4,-6.1,0.4,-4.1,.,.
CC1CCCCN1S(=O)(=O)c1ccc2c(c1)C(C)(C)C(=O)N2C (centres undefined),-2.7,-1.6,1.1,4.2,-22.8,-6.0,.,.

# Source: PubChem BioAssay (The Scripps Research Institute Molecular Screening Center)
